Compounds without any hit were thinned out: in the full panel of roughly 83,000, 20% have a hit.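 Cells were grown in 96-well plates and exposed to the test compound at a single concentration for 48 hours; results are reported as percent growth, with values below 10 considered active.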 Values without a mark were called inactive. Calls of active or inactive are those of the source.

This experiment concerns NCI-H322M lung. Put plainly: NCI-60 one-dose screen, 48 h (100 = growth as untreated, 0 = no growth, -100 = all killed). The following applies: 10 µM unless noted. Here is the method:
Growth inhibition of the NCI-H322M human Non-Small Cell Lung tumor cell line is measured as a screen for anti-cancer activity. Cells are grown in 96 well plates and exposed to the test compound for 48 hours. Compounds are tested at a single concentration, which is 10^-5 M for most compounds. The reported endpoint is percent growth (GI% or GIPRCNT), where numbers from 0 - 100% represent growth inhibition, and numbers from -100% - 0 represent cell death. For example, a value of 40 represents 60% growth inhibition. A value of 0 means no net growth occurred over the course of the experiment. A value of -40 indicates 40% of cells at the beginning of the experiment died by the end of the experiment. A value of -100 means all cells are dead at the end of the experiment.
NCI-60 Human Tumor Cell Lines Screen was performed using the standard one-dose NCI protocol, which is described in more detail at https://dtp.cancer.gov/discovery_development/nci-60/default.htm.
Compounds with GIPRCNT values below 10 were considered active. Activity score was based on GIPRCNT using the following formula: […]
Score is 0 for GIPRCNT values of 100 or above, 50 for GIPRCNT values of 0, and 100 for GIPRCNT values of -100.
For the compound `O=S(=O)(NCc1ccccc1)c1ncnc2nc[nH]c12`, the growth was 109%.

`O=C(N/N=C\c1cc(Cl)ccc1O)N/N=C/c1cc(Cl)ccc1O`: the growth is 74.7%.

Take `COc1ccc(C=C2c3ccccc3-c3ccccc32)cc1`: the growth was 72.2%.

On to `C#CCOc1ccc(C2=NN(CC3CC3)C3N=C(Cl)c4ncn(CC5CC5)c4N23)cc1OCC#C` (stereo not given), for which the growth is 76.1%.

For the compound `NC(=S)Cc1ccccc1`, the growth was 98.3%.

For `N=C(N)c1ccc(-c2ccc(-c3ccc(-c4cccs4)s3)s2)cc1F`, the growth is 26%.

For the compound `O=C1NC(=O)C(Cc2ccccc2)(Cc2ccccc2)N1`, the growth was 106%.

As to `CCn1cc(-c2ccnc(NCCNS(=O)(=O)c3ccc(Br)cc3)c2)c(-c2cccc(OC)c2)n1`, the growth was 85.3%.

On to `C=C(C)[C@@H]1CC[C@]2(C(=O)N3CCN(C)CC3)CC[C@]3(C)[C@H](CC[C@@H]4[C@@]5(C)C/C(=C/c6ccncc6)[C@H](O)C(C)(C)[C@@H]5CC[C@]43C)[C@@H]12`, for which the growth is -27% [100 µM] (active).

Take `CCN(CC)c1cc(N)c(Cc2c(N)cc(N(CC)CC)cc2Cl)c(Cl)c1`: the growth is 96.9%.

Take `COc1cc(NCc2cn(-c3ccc(C(=O)O)cc3)nc2-c2ccc(C(=O)O)cc2)cc(OC)c1OC`: the growth is 93.9%.

`CCN(CC)CCS(=O)(=O)CCNc1ccnc2cc(Cl)ccc12`: the growth was 56.8%.

Take `O=C1NC(=O)C(Cc2ccc(OCc3ccc(-c4cc(F)c(F)c(F)c4)cc3)cc2)S1` (stereo not given): the growth is 92.4%.

As for `Cc1nn(-c2ccccc2)c(N2CCOCC2)c1-c1nc2ccc([N+](=O)[O-])cc2[nH]1`, the growth was 93.2%.

Consider `C=C(C)[C@@H]1CC[C@]2(C)[C@H](C(=O)C=C3[C@@H]4C[C@](C)(C(=O)N5CCN(C)CC5)CC[C@]4(C)CC[C@]32C)[C@@]1(C)CCC#N`, for which the growth is -98.6% [100 µM] (active).

Consider `COc1cc(NN=C(c2ccc(O)cc2)c2ccc(O)cc2)c([N+](=O)[O-])cc1[N+](=O)[O-]`, for which the growth is 94.3%.

Turning to `O=C(Nc1ccc(Nc2ccncc2)cc1)c1ccc([N+](=O)[O-])cc1`, the growth was 90.4%.

On to `CCOC(=O)c1cc(C(=O)c2ccc(OC)c(OC)c2)n2ccc(-c3ccccn3)cc12`, for which the growth is 58.7%.

For `CCCCCN(CCCCC)CCCCCCCCN1CCCc2ccccc21`, the growth was 89.9%.

Consider `CCN1CCN(CC(=O)Nc2nc3ccc(NCc4ccc(Cl)cc4)cc3s2)CC1`, for which the growth was 79.4%.

In the case of `COc1ccccc1S(=O)Nc1ccccc1` (stereo not given), the growth was 94.9%.

Regarding `CCn1cc(-c2[nH]c(=S)ncc2-c2ccc(Cl)cc2)c(-c2ccc(Br)cc2)n1`, the growth was 96.5%.

As to `CC(C)(C)c1cc(C(=O)Nc2ccc(C(=O)NCCN)cc2)cc(C(C)(C)C)c1`, the growth was 58.3%.

Regarding `CC1Cc2c(ncnc2-n2cnc3ccccc32)N(C)c2ccccc21` (stereo not given), the growth was 63.7%.

Turning to `Fc1cc2[nH]ncc2c2c3c(c(-c4cn[nH]c4)nc12)CCCC3`, the growth was 2.77% (active).

For `CC1Cc2ccc(OCCN(C)C)cc2C1=O` (stereo not given), the growth was 97.8%.

Take `COc1ccc(-c2c(C)nn3c(NCCN4CCOCC4)cc(C)nc23)cc1OC`: the growth was 102%.

With `CCOC(=O)n1cc(C2=C(c3ccc(OC)c(OC)c3)COC2=O)c2ccccc21`, the growth was 52%.

Consider `Cc1cc(-c2ccc(N=Nc3c(S(=O)(=O)O)cc4cc(S(=O)(=O)O)cc(N)c4c3O)c(C)c2)ccc1N=Nc1cc(S(=O)(=O)O)c2ccccc2c1O`, for which the growth is 86.5%.

For the compound `c1cc2ccc1CNCCN1CCNCc3ccc(cc3)Oc3ccc(cc3)CNCCN(CCNCc3ccc(cc3)O2)CCNCc2ccc(cc2)Oc2ccc(cc2)CNCC1`, the growth is -28.5% (active).

For `O=C(CCNCc1ccccc1)c1ccccc1`, the growth was 110%.

In the case of `CC1(C)CC(=O)c2c(ccc(C(=O)C[C@@H](N)CO)c2N)O1`, the growth is 5.96% (active).

For `CCN(CC)c1ccc(/C=C/c2ccc3cc(C)ccc3[n+]2CC)cc1`, the growth is 35.9%.

As to `COc1cc(C(=O)/C=C/c2c(-c3ccc(F)cc3)nc3sccn23)cc(OC)c1OC`, the growth was 29.9%.

For the compound `CC[C@]12C=CCN3CC[C@@]4(c5ccc(OC)cc5N(C)[C@H]4[C@@](O)(C(=O)OC)[C@@H]1OC(=O)CCC(=O)O[C@H]1CC[C@H]4[C@@H]5CCC6=CC(=O)CC[C@@H]6[C@H]5CC[C@]14C)[C@@H]32`, the growth was 36.1% [100 µM].

On to `CN(C)CCCNc1nc(-c2cccc(C(Cl)(Cl)Cl)c2)nc(C(Cl)(Cl)Cl)n1`, for which the growth is 93.7%.

Consider `C=C(C)[C@@H]1CC[C@]2(C(N)=O)CC[C@]3(C)[C@H](CC[C@@H]4[C@@]5(C)C/C(=C/c6cccnc6)[C@H](O)C(C)(C)[C@@H]5CC[C@]43C)[C@@H]12`, for which the growth was 35.6% [100 µM].

With `CC1(C)C(=O)/C(=C\c2cccnc2)C[C@]2(C)[C@H]3CC[C@@H]4[C@H]5[C@H](C(=O)/C=C/c6cccnc6)CC[C@]5(C(=O)O)CC[C@@]4(C)[C@]3(C)CC[C@@H]12`, the growth is -97.2% [100 µM] (active).

On to `Cn1ncc2c(Nc3ccc(O)cc3)nc(Cl)nc21`, for which the growth is 96.6%.

Regarding `Cn1c(=O)c(C#N)c(-c2ccco2)n2c(S(=O)(=O)Cc3ccccc3)nnc12`, the growth was 89.1%.

These data come from PubChem BioAssay (NCI).
